Screens: PubChem, The Scripps Research Institute Molecular Screening Center
Sampled rows, rich in hits. Any-hit rate of the full collection: about 2.9%.
Fam108B inh – Fam108B inhibition, counter-screen for RBBP9 inhibitors; recombinant Fam108B, FP-Rh probe fluorescence polarization; inhibition, % at 9.51 µM; AID 1947; 300,000 tested, 0.33% active;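 active = inhibition above the screen mean inhibition plus 3 SD, computed separately per campaign, cut at about 18% in these data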;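 note: inhibitors lower polarization as less probe binds the enzyme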
PAFAH2 FP inh – inhibitors of human PAFAH2. Q99487. AID 492956. recombinant PAFAH2, FP-rhodamine activity probe, fluorescence polarization. 340,000 tested, 0.99% active. inhibition, % at 3.39 µM;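 active = inhibition above the mean over all tested compounds plus 3 SD, cut at about 30% in these data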;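 note: inhibitors block probe labeling of enzyme so polarization drops; 0% = enzyme with DMSO and 100% = wells lacking PAFAH2 protein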
PME-1 primary – blocks human protein phosphatase methylesterase 1; Q9Y570; AID 2130; recombinant PME-1, FP-Rh probe fluorescence polarization; inhibition, % at 5.9 µM; 320,000 tested, 0.53% active;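 active = inhibition above the campaign mean of all compounds plus 3 SD, cut at about 26% in these data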;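 note: competitive labeling of PME-1 active site by serine hydrolase directed probe; 0% = PME-1 with DMSO and 100% = wells lacking PME-1 enzyme; inhibitors block probe labeling so polarization falls and inhibition rises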
PAFAH1B3 inh – inhibitors of human PAFAH1B3 | 340,000 tested, 0.28% active | inhibition, % at 3.39 µM | recombinant PAFAH1B3, FP-rhodamine probe, fluorescence polarization;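 active = inhibition above the screen-wide average of all tested compounds plus 3 SD, cut at about 25% in these data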;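 note: 0% = enzyme with DMSO only and 100% = wells lacking PAFAH1B3 protein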
Target sequence (Q15102 whole entry, looked up): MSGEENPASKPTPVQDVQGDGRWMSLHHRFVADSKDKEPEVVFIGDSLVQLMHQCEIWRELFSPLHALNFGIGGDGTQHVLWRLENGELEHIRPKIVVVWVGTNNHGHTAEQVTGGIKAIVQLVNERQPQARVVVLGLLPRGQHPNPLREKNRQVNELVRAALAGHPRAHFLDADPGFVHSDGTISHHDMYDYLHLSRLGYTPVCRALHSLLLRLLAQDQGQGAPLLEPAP
PAFAH1B2 inh – PAFAH1B2 (human) inhibition. 340,000 tested, 1.2% active. inhibition, % at 3.39 µM. recombinant PAFAH1B2, FP-rhodamine activity probe, fluorescence polarization. AID 492953;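 active = inhibition above the mean of all tested compounds plus 3 SD, cut at about 24% in these data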;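 note: 0% = enzyme with DMSO and 100% = wells lacking PAFAH1B2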
Target sequence (P68402 whole entry, looked up): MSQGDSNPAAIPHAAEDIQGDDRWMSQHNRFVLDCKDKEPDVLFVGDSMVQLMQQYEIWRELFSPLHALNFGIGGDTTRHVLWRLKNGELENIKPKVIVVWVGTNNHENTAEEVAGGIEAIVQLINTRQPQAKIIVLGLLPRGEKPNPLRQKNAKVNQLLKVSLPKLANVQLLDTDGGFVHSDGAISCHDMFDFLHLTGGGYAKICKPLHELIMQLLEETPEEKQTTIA
pPAFAH FP inh – pPAFAH (human) enzyme inhibition; AID 463082; Q13093; recombinant pPAFAH, FP-rhodamine probe fluorescence polarization; inhibition, % at 3.39 µM; 330,000 tested, 1.5% active;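 active = inhibition above the mean inhibition across the screen plus 3 SD, cut at about 25% in these data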;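 note: inhibitors block binding of the rhodamine activity-based probe so polarization drops; 0% = enzyme with DMSO and 100% = wells lacking pPAFAH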
PAFAH2 FP conf – PAFAH2 (human) inhibition, confirmed | shares compounds with PAFAH2 FP inh | recombinant PAFAH2, FP-rhodamine activity probe, fluorescence polarization | inhibition, % at 3.39 µM | 2,300 tested, 65% active;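 active = mean inhibition over three repeats above a set limit taken from the earlier primary screen, cut at about 30% in these data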;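 note: inhibitor blocks binding of rhodamine activity probe so polarization falls; 0% = enzyme with DMSO and 100% = wells lacking PAFAH2 protein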
Starred values were filed as active, the others as inactive; / = no result shown.

SMILES	Fam108B inh	PAFAH2 FP inh	PME-1 primary	PAFAH1B3 inh	PAFAH1B2 inh	pPAFAH FP inh	PAFAH2 FP conf
CC1CCN(C(=O)Cn2cc(C(F)(F)F)ccc2=O)c2ccccc2S1 (stereo not given)	/	3.7	/	10.1	8.2	5.2	/
CCCOC(=O)c1sc2nc3c(cc2c1N)C(=O)CCC3	2.7	3.0	-1.3	3.3	-0.1	2.8	/
O=C1OC(C(=O)NCc2ccccc2)Cc2ccccc21 (stereo not given)	-2.5	34.8*	-0.3	11.8	4.6	1.2	20.1
Cc1ccnc(NS(=O)(=O)c2cc([N+](=O)[O-])ccc2C)c1	1.8	3.7	-2.7	6.1	2.1	1.8	/
COc1ccccc1NC(=O)N1CCCC1C(=O)NCC1CCCO1 (stereo not given)	1.5	-4.3	-11.7	16.7	-5.9	-1.2	/
CCCC(=O)Nc1ncnc2c1ncn2[C@@H]1O[C@@H]2COP(=O)(O)O[C@H]2[C@H]1OC(=O)CCC	-6.3	0.5	0.2	5.3	4.6	3.2	/
COc1ccc(NC(=O)COC(=O)CCCC2=NS(=O)(=O)c3ccccc3N2)cc1Cl	2.7	12.6	-1.7	5.8	3.9	1.9	/
O=C(/C=C/c1cccs1)Nc1scc(-c2ccccc2)c1C(=O)O	/	-13.2	/	-14.8	-8.0	/	/
CCOc1nc(C)cc(C)c1S(=O)(=O)c1ccc(Cl)cc1	-2.3	-1.2	8.6	-1.9	3.5	8.9	/
CC1(C)CCCN(C(=O)c2coc(=O)c(Br)c2)C1	/	47.5*	/	10.6	7.3	/	20.6
CC(=O)c1ccc(NC(=O)c2ccc(CNc3c(N4CCOCC4)c(=O)c3=O)cc2)cc1	-3.5	70.4*	-1.5	10.0	0.9	-1.7	62.7*
Cc1nn(-c2ccccc2)c(Cl)c1/C=N/NS(=O)(=O)c1ccc(Br)cc1	0.9	7.0	-0.8	8.3	7.7	2.2	/
CC1CC1C(=O)OCC(=O)Nc1cccc(Br)c1 (stereo not given)	/	88.2*	/	1.3	3.0	/	85.1*
Cc1nn(-c2ccccc2)c(C)c1NC(=O)COC(=O)c1ccc(NC(=O)CC#N)cc1	-9.0	32.8*	-16.2	-2.3	-4.9	16.7	23.8
COc1cccc(NC(=O)COC(=O)C2=NN(c3ccccc3)C(=O)CC2)c1	/	24.4	/	6.1	5.3	16.7	/
COc1cccc(-c2nn(C)c3sc(C(=O)NCc4ccccn4)cc23)c1	0.1	10.7	-6.4	7.7	3.8	-7.3	/
COCCNC(=S)N(CCCN(C)C)Cc1cc2cc3c(cc2[nH]c1=O)OCCO3	0.2	-5.5	0.8	4.1	5.8	2.2	/
Cc1cc(Nc2cccc(O)c2)c2ccccc2n1	-1.6	/	2.1	/	/	1.2	/
Cc1ccc(C(=O)ONc2ccc(N=NC(=O)c3ccccc3O)cc2)cc1	5.7	44.6*	-5.5	9.8	6.3	-6.0	22.0
Cc1ccc(-c2nc3ccccc3c(=O)o2)cc1	-4.2	81.4*	-5.6	4.4	-2.1	-8.2	72.9*
OCC(O)C1OC(Oc2ccccc2)C(O)C(O)C1O (stereo not given)	/	7.2	/	5.8	3.8	/	/
CCCCNC(=O)COC(=O)c1ccc(N(C)C)cc1	0.1	76.2*	0.3	8.4	-1.0	17.0	76.3*
Cc1ccc(C(=O)OCC(=O)NCCc2ccc(F)cc2)cc1S(=O)(=O)N1CCOCC1	/	47.3*	/	-5.1	6.5	14.8	37.2*
CC1CCN(S(=O)(=O)c2ccc(NC(=O)CN3CCCC3)cc2)CC1	-2.3	-0.8	1.4	3.7	15.3	7.6	/
O=c1oc(-c2ccc(Br)o2)nc2ccccc12	-16.4	59.8*	-11.7	10.2	2.9	-6.1	64.9*
SMILES	Fam108B inh	PAFAH2 FP inh	PME-1 primary	PAFAH1B3 inh	PAFAH1B2 inh	pPAFAH FP inh	PAFAH2 FP conf
COc1cc(C)c2c(c1C=O)Oc1c(c(C)c(O)c3c1C(O)OC3=O)OC2=O (stereo not given)	0.2	48.6*	-5.4	2.9	1.2	6.5	25.5
Cc1ccc(/C=C2\Oc3c(ccc(O)c3CN3CCN(CCO)CC3)C2=O)cc1	-0.9	17.9	3.7	3.1	-1.9	-3.0	/
Cc1ccc(Cl)cc1N1CCN(CC(=O)Nc2ccc3[nH]c(=O)[nH]c3c2)CC1	-3.3	-5.1	1.9	2.9	3.4	1.9	/
Cc1ccc(NC(=O)COC(=O)c2ccc(CN3CCCC3=O)cc2)cc1C	/	91.8*	/	8.6	0.4	/	84.6*
Cc1c(Cl)cccc1N=C1SCCN1C(=O)CN1C(=O)NC2(CCCC2)C1=O	2.1	30.4*	6.0	4.8	7.4	12.7	18.1
O=[N+]([O-])c1ccc(O)c(/C=N/Nc2ccccc2Cl)c1	4.4	74.3*	4.7	10.9	3.4	16.2	62.2*
Cc1ccc(S(=O)(=O)N(CC(=O)Nc2ccccc2C(=O)O)c2cccc(Cl)c2C)cc1	-3.8	31.5*	-7.6	-9.6	10.1	-5.2	28.5
O=C(Nc1ccccc1C(=O)Nc1ccc2c(c1)OCO2)c1ccco1	3.3	3.7	-8.3	4.2	2.7	0.0	/
O=C(COC(=O)C1CC2CCCC(C1)C2=O)Nc1cccc(F)c1 (stereo not given)	/	67.5*	7.6	3.6	7.1	-3.9	68.6*
CCOc1ccc(NS(=O)(=O)c2cc(C(=O)NCCN3CCOCC3)ccc2C)cc1	/	-6.1	/	9.3	5.2	11.2	/
CCN(CC)S(=O)(=O)c1ccc(/C=C/C(=O)OCC(=O)Nc2cccnc2Cl)cc1	/	67.2*	-3.8	7.8	-0.3	5.9	55.2*
Cc1cc(/C=C2\SC(N)=NC2=O)c(C)n1-c1ccccc1	-7.9	48.6*	0.4	-4.0	0.2	6.6	32.8*
Cc1ccc(NC(=O)CS(=O)CC(=O)Nc2cccc(C)c2C)cc1F (stereo not given)	-6.4	-10.7	-4.5	-4.3	14.4	-12.1	/
CC1CC1C(=O)OCC(=O)NCc1ccccc1 (stereo not given)	/	35.6*	/	0.8	0.2	2.3	25.4
CN(C)S(=O)(=O)c1cccc(NC(=O)COC(=O)CCC(=O)c2cccs2)c1	-2.6	5.5	0.0	-2.5	0.5	2.0	/
O=C1CCCN1C(=O)CSc1nnnn1-c1ccccc1	/	36.7*	3.8	5.7	11.7	1.9	30.7*
Cc1ccc2nc(-c3ccccc3)oc(=O)c2c1	-6.1	86.0*	-15.1	4.0	-0.1	1.1	69.1*
COc1ccc(C)cc1NC(=O)COC(=O)c1c(C)noc1C	-0.3	45.8*	2.7	4.7	-2.6	-1.3	-0.7
C=CCn1c(O)c(N=NC(=O)c2ccccc2NS(=O)(=O)c2cccs2)c2ccccc21	6.2	37.1*	-2.7	4.7	9.1	1.9	27.0
O=S(=O)(c1ccc(Cl)c(NC(=S)Nc2cccc(O)c2)c1)N1CCOCC1	2.1	-2.3	5.0	15.9	-2.1	7.4	/
Cc1c(Cl)cccc1NC(=O)CCN1C(=O)NC(C)(C)C1=O	/	2.4	/	1.3	2.6	/	/
O=C(CCc1n[nH]c(=O)[nH]c1=O)N1CCCCC1	-3.5	7.5	-5.9	6.8	4.8	0.0	/
CC(C)(C)c1ccc(S(=O)(=O)CC(O)CSc2nc3c(cc2C#N)CCCC3)cc1 (stereo not given)	-8.7	5.7	2.2	5.2	7.9	9.1	/
